Hit rate of the full screen: of about 39,000 compounds, about 1,500 (3.8%) were called active. The list comes from a sample in which actives are over-represented; it also holds similar structures and randomly drawn compounds.

The subject of this experiment is HSkMC (human skeletal muscle cells). Put plainly: cytotoxicity call (relative viability < 0.9). The conditions noted are these: 10 µM.
On to `COc1ccc(S(=O)(=O)Nc2ccc3c(c2)C(=O)N([C@H](C)CO)C[C@H](C)[C@@H](CN(C)Cc2ccc(-c4ccccc4)cc2)O3)cc1`, for which the cytotoxicity call is “inactive”.
Next, `C[C@H]1CN([C@@H](C)CO)C(=O)c2cc(NS(=O)(=O)c3ccc(F)cc3)ccc2O[C@H]1CN(C)S(=O)(=O)c1cccs1`: “inactive”; `COc1ccc(NC(=O)N(C)C[C@H]2OCCCC[C@@H](C)Oc3ccc(NS(=O)(=O)c4ccc(Cl)cc4)cc3C(=O)N([C@@H](C)CO)C[C@H]2C)cc1`: “inactive”; `O=C(C[C@@H]1C[C@@H]2c3cc(NS(=O)(=O)c4ccc(F)cc4)ccc3O[C@@H]2[C@@H](CO)O1)NC1CCCC1`: “inactive”.
As for `COc1ccc(S(=O)(=O)Nc2ccc3c(c2)C(=O)N([C@@H](C)CO)C[C@H](C)[C@H](CN(C)Cc2ccc(C(F)(F)F)cc2)OCCCC[C@@H](C)O3)cc1`, the cytotoxicity call was “inactive”.
Next, `C[C@@H]1CN([C@@H](C)CO)C(=O)c2cc(NS(=O)(=O)c3ccc(Cl)cc3)ccc2O[C@@H]1CN(C)Cc1ccc(Cl)c(Cl)c1`: “active”; `CC(C)Oc1cccc(-n2c(CCc3c[nH]c4ccc(Br)cc34)nc3ccccc3c2=O)c1`: “active”; `C[C@@H]1CN([C@@H](C)CO)C(=O)c2cc(NC(=O)Nc3ccc(C(F)(F)F)cc3)ccc2O[C@@H](C)CCCCO[C@H]1CN(C)Cc1ccc(Cl)c(Cl)c1`: “inactive”.
For `C[C@H]1CN([C@@H](C)CO)C(=O)c2cccc(NC(=O)Nc3ccc(F)cc3)c2O[C@H]1CN(C)C(=O)Nc1cccc2ccccc12` the value was “inactive”.
`C[C@@H]1CN([C@@H](C)CO)C(=O)Cc2cc(NC(=O)CCCN(C)C)ccc2O[C@H]1CN(C)S(=O)(=O)c1ccccc1`: the cytotoxicity call is “inactive”.
For `C[C@H](CO)N1C[C@H](C)[C@@H](CN(C)Cc2ccc(C(F)(F)F)cc2)OCCCC[C@H](C)Oc2ccc(NC(=O)Nc3ccc4c(c3)OCO4)cc2C1=O` the value was “inactive”; for `C[C@H]1CN([C@@H](C)CO)C(=O)c2cc(NC(=O)Nc3ccccc3)ccc2O[C@@H]1CN(C)Cc1ccc(C(F)(F)F)cc1`, “inactive”; for `COc1ccccc1C#Cc1cnc2c(c1)C(=O)N([C@@H](C)CO)C[C@@H](C)[C@H](CN(C)S(=O)(=O)c1cn(C)cn1)O2`, “inactive”.
Next, `C[C@@H]1CN([C@H](C)CO)C(=O)c2cccc(NC(=O)c3ccc(-c4nccs4)cc3)c2O[C@@H]1CN(C)Cc1ccc(C(F)(F)F)cc1`: “inactive”.
Next, `Cc1ccc(S[C@]2(C(=O)NC(C)C)CC(=O)N(C3CCCCC3)[C@@H]2c2ccc(CO)cc2I)cc1`: “inactive”; `COCC#Cc1ccc2c(c1)O[C@@H](CN(C)C(=O)COC)[C@@H](C)CN([C@H](C)CO)S2(=O)=O`: “inactive”.
With `C[C@@H]1CN([C@H](C)CO)S(=O)(=O)c2ccc(C3=CCCC3)cc2O[C@H]1CN(C)C(=O)c1cnccn1`, the cytotoxicity call is “inactive”.
For `C[C@@H]1CN([C@H](C)CO)C(=O)Cc2cc(NC(=O)CCCCCC(=O)Nc3ccccc3N)ccc2O[C@@H]1CN(C)Cc1ccc(C(F)(F)F)cc1` the value was “active”; for `C[C@H](CO)N1C[C@H](C)[C@H](CN(C)S(=O)(=O)c2ccc(F)cc2)Oc2ccc(NC(=O)Nc3ccc(C(F)(F)F)cc3)cc2C1=O`, “active”.
Next, `C[C@@H]1CN([C@@H](C)CO)C(=O)c2cccc(NC(=O)Nc3ccc(C(F)(F)F)cc3)c2O[C@@H]1CN(C)Cc1ccc(Oc2ccccc2)cc1`: “active”; `Cc1ccc(-c2cnc3c(c2)C(=O)N([C@@H](C)CO)C[C@H](C)[C@@H](CN(C)C(=O)Cc2ccncc2)O3)cc1`: “inactive”.
For `C[C@@H]1CCCCO[C@@H](CN(C)Cc2ccc3c(c2)OCO3)[C@@H](C)CN([C@@H](C)CO)C(=O)c2cc(NC(=O)Nc3ccc4c(c3)OCO4)ccc2O1` the value was “inactive”; for `COc1ccc(S(=O)(=O)N(C)C[C@@H]2Oc3c(NC(=O)Nc4cccc5ccccc45)cccc3C(=O)N([C@@H](C)CO)C[C@H]2C)c(OC)c1`, “active”.
With `C[C@@H]1CCCCO[C@@H](CN(C)S(C)(=O)=O)[C@@H](C)CN([C@H](C)CO)C(=O)c2cc(NC(=O)CCCN(C)C)ccc2O1`, the cytotoxicity call is “inactive”.
For `COc1ccc(NC(=O)Nc2ccc3c(c2)CC(=O)N([C@@H](C)CO)C[C@H](C)[C@H](CN(C)C(=O)Nc2cccc4ccccc24)O3)cc1` the value was “inactive”; for `O=C(O)CN1C(=O)c2cccc3cccc(c23)C1=O`, “inactive”.
For `Cc1noc(C)c1NC(=O)Nc1ccc2c(c1)C(=O)N([C@H](C)CO)C[C@@H](C)[C@@H](CN(C)Cc1ccc(Oc3ccccc3)cc1)O2`, the cytotoxicity call is “inactive”.
Next, `C[C@H](CO)N1C[C@H](C)[C@H](CN(C)C(=O)Nc2ccc3c(c2)OCO3)OCCCC[C@H](C)Oc2ccc(NC(=O)NC3CCCCC3)cc2C1=O`: “inactive”.
On to `C[C@@H]1CN([C@@H](C)CO)C(=O)c2cccc(NC(=O)Nc3ccc(C(F)(F)F)cc3)c2O[C@H]1CN(C)C(=O)Nc1ccc(C(F)(F)F)cc1`, for which the cytotoxicity call is “inactive”.
Turning to `Cc1ccc(S(=O)(=O)N(C)C[C@H]2Oc3ccc(NC(=O)CCN4CCOCC4)cc3C(=O)N([C@H](C)CO)C[C@@H]2C)cc1`, the cytotoxicity call is “inactive”.
For `COc1cccc(NC(=O)N(C)C[C@H]2OCc3ccccc3-c3c(n(C)c4ccccc34)C(=O)N([C@H](C)CO)C[C@H]2C)c1` the value was “inactive”; for `C=C(CO)C(=O)O[C@@H]1[C@H]2C(=C)C(=O)O[C@@H]2[C@H]2O[C@]2(C)CC/C=C(/C(=O)OC)[C@H]1OC(C)=O`, “active”.
For `C[C@H]1O[C@@H](O[C@H]2[C@@H](O)C[C@H](O[C@H]3[C@@H](O)C[C@H](O[C@H]4CC[C@@]5(C)[C@H](CC[C@@H]6[C@@H]5CC[C@]5(C)[C@@H](C7=CC(=O)OC7)CC[C@]65O)C4)O[C@@H]3C)O[C@@H]2C)C[C@H](O)[C@@H]1O` the value was “active”; for `COc1ccc(-c2ccc3n(c2=O)C[C@@H]2[C@@H](CO)[C@H](C(=O)NCC4CC4)[C@H]3N2S(C)(=O)=O)cc1`, “inactive”; for `CC(C)NC(=O)N[C@@H]1C=C[C@@H](CC(=O)O)O[C@@H]1CO`, “inactive”.
For `C[C@H](CO)N1C[C@H](C)[C@H](CN(C)S(C)(=O)=O)Oc2ccc(NC(=O)Nc3ccc(F)cc3)cc2CC1=O` the value was “inactive”; for `C[C@@H]1CN([C@H](C)CO)C(=O)c2cc(-c3ccc(C(=O)N(C)C)cc3)cnc2O[C@H]1CN(C)C(=O)c1ccncc1`, “inactive”; for `C[C@H](O)C#Cc1ccc2c(c1)O[C@@H](CN(C)C(=O)Cc1ccccn1)[C@H](C)CN([C@H](C)CO)S2(=O)=O`, “inactive”.
As for `CN(C)CCN1CC2(CCN(C(=O)c3cnccn3)CC2)OCC1=O`, the cytotoxicity call was “inactive”.
`C[C@@H]1CCCCO[C@@H](CN(C)Cc2ccc(C(F)(F)F)cc2)[C@H](C)CN([C@@H](C)CO)C(=O)c2cc(NC(=O)Nc3ccccc3)ccc2O1`: the cytotoxicity call is “inactive”.
Take `C[C@@H]1CN([C@H](C)CO)C(=O)Cc2cc(NC(=O)Nc3ccc(C(F)(F)F)cc3)ccc2O[C@@H]1CN(C)Cc1ccc(-c2ccccc2)cc1`: the cytotoxicity call was “active”.
For `COc1cccc(S(=O)(=O)Nc2ccc3c(c2)[C@H]2C[C@@H](CC(=O)NCCc4ccccc4)O[C@H](CO)[C@H]2O3)c1` the value was “active”; for `Cc1noc(C)c1S(=O)(=O)Nc1ccc2c(c1)CC(=O)N([C@@H](C)CO)C[C@@H](C)[C@@H](CN(C)S(=O)(=O)c1cccs1)O2`, “inactive”.
Next, `C[C@H]1CN([C@@H](C)CO)S(=O)(=O)c2ccc(C#Cc3cccc(F)c3)cc2O[C@@H]1CN(C)C(=O)CN1CCOCC1`: “inactive”.
Consider `COc1ccc(NC(=O)Nc2ccc3c(c2)CC(=O)N([C@@H](C)CO)C[C@@H](C)[C@H](CN(C)Cc2ccc(Cl)c(Cl)c2)O3)cc1`, for which the cytotoxicity call is “inactive”.
For `CC1=C(C)C(=O)C(C(CCCCCC(=O)O)c2ccccc2)=C(C)C1=O` (stereo not drawn) the value was “inactive”; for `C[C@@H]1CN([C@H](C)CO)C(=O)CCCn2cc(nn2)CO[C@H]1CN(C)C(=O)Nc1ccc(N2CCN(C)CC2)cc1`, “inactive”.
Next, `COc1ccc(CN(CCN(C)C)c2ccccn2)cc1.O=C(O)C=CC(=O)O`: “inactive”; `COc1ncc(NC(=O)C2CC2)c(OC)n1`: “inactive”.
For `CC/1=C(CCC(=O)O)/C/2=C/c3[nH]c(c(c3CCC(=O)O)C)/C=C/3\N=C(/C=C/4\N=C(\C=C1/N2)C(=C4C)C=C)C(=C3C)C=C` the value was “inactive”.
Turning to `C#CC1(O)CCC2C3CCC4=CC(=O)CCC4C3CCC21C` (stereo not drawn), the cytotoxicity call was “inactive”.
On to `C[C@H]1CN([C@@H](C)CO)C(=O)c2cc(NS(=O)(=O)c3cn(C)cn3)ccc2O[C@@H]1CN(C)C(=O)Nc1ccccc1`, for which the cytotoxicity call is “inactive”.
For `C[C@@H]1CN([C@@H](C)CO)C(=O)c2cc(NS(=O)(=O)c3ccc(F)cc3)ccc2O[C@H]1CN(C)Cc1ccc(Cl)c(Cl)c1`, the cytotoxicity call was “active”.
As to `Cc1noc(C)c1S(=O)(=O)N(C)C[C@@H]1Oc2ccc(NC(=O)C3CC3)cc2CC(=O)N([C@H](C)CO)C[C@@H]1C`, the cytotoxicity call is “inactive”.
For `C[C@H](NC(=O)[C@@H](Cc1ccc2ccccc2c1)NC(=O)[C@@H](C)N)C(=O)N[C@@H](Cc1c[nH]c2ccccc12)C(=O)N[C@H](Cc1ccccc1)C(=O)N[C@@H](CCCCN)C(N)=O` the value was “inactive”; for `C[C@@H]1CN([C@H](C)CO)S(=O)(=O)c2ccc(C#Cc3ccccc3)cc2O[C@@H]1CN(C)S(=O)(=O)c1ccccc1F`, “inactive”.
With `C[C@H]1CCCCO[C@H](CN(C)C(=O)Cc2ccccc2)[C@@H](C)CN([C@@H](C)CO)C(=O)c2cc(NS(=O)(=O)c3ccc(Cl)cc3)ccc2O1`, the cytotoxicity call is “active”.
For `C[C@@H]1CCCCO[C@H](CN(C)C(=O)Nc2ccc3c(c2)OCO3)[C@H](C)CN([C@H](C)CO)C(=O)c2cc(NS(=O)(=O)c3ccccc3)ccc2O1`, the cytotoxicity call is “inactive”.
Next, `CO[C@@H]1CN(C)C(=O)c2ccc(NC(=O)CN(C)C)cc2OC[C@@H](C)N(C(=O)c2ccncc2)C[C@H]1C`: “inactive”.

Values taken from the antibiotic and cytotoxicity screens of Wong et al. (2023).
